According to PubChem BioAssay (NCI):
Compounds without any hit were thinned out: in the full panel of roughly 83,000, 20% have a hit.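 In brief: 96-well plates, 48 h treatment, single concentration, percent growth endpoint.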 A number with no mark means an inactive call. The source made the active and inactive calls.

The compounds below were run on LOX IMVI melanoma (assay: NCI-60 one-dose screen, 48 h (100 = growth as untreated, 0 = no growth, -100 = all killed)). Conditions: 10 µM unless noted.
Experimental: Growth inhibition of the LOX IMVI human tumor cell line is measured as a screen for anti-cancer activity. Cells are grown in 96 well plates and exposed to the test compound for 48 hours. Compounds are tested at a single concentration, which is 10^-5 M for most compounds. The reported endpoint is percent growth (GI% or GIPRCNT), where numbers from 0 - 100% represent growth inhibition, and numbers from -100% - 0 represent cell death. For example, a value of 40 represents 60% growth inhibition. A value of 0 means no net growth occurred over the course of the experiment. A value of -40 indicates 40% of cells at the beginning of the experiment died by the end of the experiment. A value of -100 means all cells are dead at the end of the experiment.
NCI-60 Human Tumor Cell Lines Screen was performed using the standard one-dose NCI protocol, which is described in more detail at https://dtp.cancer.gov/discovery_development/nci-60/default.htm.
Compounds with GIPRCNT values below 10 were considered active. Activity score was based on GIPRCNT using the following formula: […]
Score is 0 for GIPRCNT values of 100 or above, 50 for GIPRCNT values of 0, and 100 for GIPRCNT values of -100.
With `CCNC(=O)Nc1nc2ccc(Oc3ccnc(C(=O)NC)c3)cc2s1` the growth was 70.7%. In the case of `Cn1ccnc1C(=O)/C=C/c1ccc(CC(=O)Nc2ccc(S(F)(F)(F)(F)F)cc2)cc1`, the growth was -78.7% (active). Work on `O=C1OCC2=C1C(c1cccc(F)c1)c1cc3c(cc1N2CCO)OCCO3` (stereo not given) yielded a growth of 31.4%. `CC/C(=C(\c1ccc(OCCN2CCCCCCC2)cc1)c1ccc(OC(=O)C2CCCCC2)cc1)c1ccc(Cl)cc1` was tested, and the growth was 102%. With `Nc1cc2c(cc1Br)-c1c(C(=O)O)cccc1C2O` (stereo not given) the growth was 95.8%. In the case of `O=C(Nc1ccc(C(=O)Nc2ccc(C3=NCCCN3)cc2)cc1)Nc1ccc(C2=NCCCN2)cc1`, the growth was 85.8%. `COc1cc(NCCN(CC(C)C)CC(C)C)c2ncc(C)cc2c1` showed a growth of 15.5%. For `Cc1ccc(N)cc1CN1C(=O)c2ccccc2C1=O`, the growth was 101%. With `Cc1ccc(-c2cc3c(SCC(=O)Nc4cc(C(F)(F)F)ccc4Cl)nccn3n2)cc1` the growth was -6.48% (active). With `C=CC(=O)Nc1cccc(Oc2nc(Nc3ccc(N4CCN(C)CC4)cc3)nc3ccsc23)c1` the growth was -85% (active). `Cc1cccc(C)c1N1C(c2ccccc2)=NNC12C=CC(=O)c1c(O)cccc12` (stereo not given) was tested, and the growth was 7.95% (active). With `Cn1ncc(Cl)c1-c1cc(C(=O)N[C@H](CN)Cc2ccc(F)c(F)c2)oc1Cl` the growth was -88.8% (active). In the case of `O=C1CSC(c2c(F)cccc2Cl)N1NC(=O)C(O)(c1ccccc1)c1ccccc1` (stereo not given), the growth was 94.2%. Compound `CC12O[C@H](C[C@@H](OC(=O)CCC(=O)O)[C@H]1O)n1c3ccccc3c3c4c(c5c6ccccc6n2c5c31)C(=O)NC4=O` has a growth of 15.9%. For `C=CC(=O)Nc1cccc(Nc2nc(Nc3ccc(N4CCN(C(C)=O)CC4)cc3OC)ncc2C(F)(F)F)c1`, the growth was 6.36% (active). With `c1cc[n+](Cc2c3ccccc3cc3c2ccc2ccccc23)cc1` the growth was 48.8%. `O=c1nc2c(-c3nc4ccccc4s3)n[nH]n2c2sc3c(c12)CCCC3` showed a growth of 96.9%. `COc1cc2ncnc(Nc3cccc(Cl)c3F)c2cc1OC(=O)N1CCN(C)C[C@H]1C` gave a growth of 79.6%. `COC(=O)[C@]12CC[C@@H](C)[C@H](C)[C@@H]1C1=CC[C@@H]3[C@@]4(C)C(C#N)=CC(C)=C4CC[C@@]3(C)[C@]1(C)CC2` gave a growth of 92.1%. `O=C(COc1ccc(/C=C2\Cc3ccc(Cl)cc3C2=O)cc1)Nc1nccs1` was tested, and the growth was 93%. `O=C(Nc1ccc(Nc2ncnc3sc4c(c23)CCOC4)cc1)Nc1ccc(Cl)c(C(F)(F)F)c1` showed a growth of 99.9%. `COc1cc2cc(NCc3ccc(F)cc3)nc(C)c2cc1OC` was tested, and the growth was 6.57% (active). `CC(CCCC(=O)O)c1ccoc1` (stereo not given) was tested, and the growth was 97.8%. `COc1ccc(C2OC(c3cc(-c4cc5ccccc5o4)nn3-c3ccccc3)=NN2C(C)=O)cc1` (stereo not given) gave a growth of 85.5%. Work on `Cc1cc(C2(c3ccc(O)c(C)c3)OS(=O)(=O)c3ccccc32)ccc1O` yielded a growth of 104%. With `O=C(Nc1cn[nH]c1-c1nc2ccc(CN3CCOCC3)cc2[nH]1)NC1CC1` the growth was 1.79% (active). Work on `Cc1c(N)ccc(-c2ccc(N)c(C)c2S(=O)(=O)O)c1S(=O)(=O)O` yielded a growth of 98.6%. Work on `Cc1ccc(-c2nc3ccc(Cl)cn3c2NC2CCCCC2)o1` yielded a growth of 103%. Compound `Cc1cc(-c2cc(OC(=O)c3ccccc3)ccc2Cl)cc2nnc(Nc3ccc(OCCN4CCCC4)cc3)nc12` has a growth of 48.4%. In the case of `Cc1nc(Nc2n[nH]c3c2CN(C(=O)N[C@H](CN(C)C)c2ccccc2)C3(C)C)c2sccc2n1`, the growth was -41.3% (active). With `CO[C@@H](C)Cn1c(=O)n(C)c2cnc3ccc(-c4cncc(C(C)(C)O)c4)cc3c21` the growth was -33.8% (active). With `CCN1CCN(c2cc(C)nc(N(CCCNc3ccnc4cc(Cl)ccc34)Cc3ccc4c(c3)OCO4)n2)CC1` the growth was -75% (active). For `Cc1cc(Oc2ccccc2)ccc1Nc1ncnc2ccc(-c3cnc(Cl)c(NS(C)(=O)=O)c3)cc12`, the growth was -3.68% (active). Work on `CCN(CCCOc1ccc2c(Nc3cc(CC(=O)Nc4cccc(F)c4)[nH]n3)ncnc2c1)CCOP(=O)(O)O` yielded a growth of 42%. For `COc1cccc(Nc2ncnn3ccc(CN4CC[C@@H](N)[C@H](O)C4)c23)c1`, the growth was 35.3%. `COc1cc(Nc2c(C#N)cnc3cc(OCCCN4CCN(C)CC4)c(OC)cc23)c(Cl)cc1Cl` showed a growth of 33.1%. With `C[C@@]1(C(=O)Nc2ccc(F)nc2)CCCN1c1nc(Nc2cc(C3CC3)[nH]n2)c2cccn2n1` the growth was -35.5% (active). For `COc1cc(OC)c(/C=C/S(=O)(=O)Cc2ccc(OC)c(NCC(=O)O)c2)c(OC)c1`, the growth was 16%. Compound `COC(=O)[C@@H](C)CNS(=O)(=O)N(c1cc(C(F)(F)F)cc(C(F)(F)F)c1)C1CCN(Cc2ccc(F)cc2)CC1` has a growth of 48.2%. Work on `CC(=O)C1CC(C)CCC1C(C)C` (stereo not given) yielded a growth of 86.6%.
